± gives the standard deviation of the averaged measurements. Whole data set: some 25,000 sequences, median “ln(normalized median fluorescence intensity)” near 10, cut for the highest 2% near 12. The list comes from a sample in which the highest values are over-represented; it also holds similar and randomly drawn sequences.
These sequences were tested on PfAP2-G AP2 domain (GST-tagged) (assay: gcPBM binding intensity (ln(normalized median fluorescence intensity)); higher = stronger DNA binding).
Outline: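 Binding intensity is the highest Masliner-normalised natural-log median intensity over replicate spots in either probe orientation. To obtain it, GST-tagged P. falciparum DNA-binding domains made in E. coli were incubated for 1 h on an Agilent 4 × 180k array of primer-extended double-stranded 36-bp intergenic genomic probes plus negative controls. Detection used Alexa488 anti-GST antibody with scanning at 488 nm.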

Row | Sequence | gcPBM binding intensity (ln)
1 | AAAAAAAAAAAAAAAAGTACATATATTATATATATA [XGTACX_site2983] | 11.3 ± 0.93
2 | TCACTATAATAATTTACACACATTTTAAGAAAATGG [CACACA_site5867] | 10 ± 0.18
3 | TTACATGTAAAAGGTACACACATTAGATATACAAAT [CACACA_site6651] | 11.3 ± 0.84
4 | TATATAATATATATATGTACACATATACATTTTTAT [XGTACX_site2832] | 11.5 ± 0.97
5 | TACTTTTCATCTTCTTAACACACAAAAAAAAAAAAA [CACACA_site9290] | 10.1 ± 0.52
6 | ATATATATATATATATGTACTTATTTATTTTATATA [XGTACX_site8810] | 11.5 ± 1.1
7 | GCATAAGAAATAAATAGTACACACATAGACACACAC [XGTACX_site3095] | 11.6 ± 0.85
8 | TAGTTCCTCAAAAATTTCCTTTGTCATTTTATTCAC [GTGCAC_negctrl_site20] | 10.17 ± 0.085
9 | ATAATAAACATATATGTACACACATATACATATATA [CACACA_site8924] | 11.3 ± 0.94
10 | TATTTTTATAAAAACTGTACATAATAAATAAAAATA [XGTACX_site4743] | 11.1 ± 0.62
11 | GTTACATACCTATACACACACATATATAAATAAATA [CACACA_site6549] | 10.2 ± 0.18
12 | TTATTATAAAAATGTAGTACAATACTTTTTTTTTTT [XGTACX_site732] | 11.7 ± 0.84
13 | AAATATTTTGCATACACATGCAAATATTTTTTACAT [TGCATGCA_site554] | 9.8 ± 0.11
14 | TATTGTATCCTTAATGCATGCACCAAATAAAAAAAG [TGCATGCA_site541] | 10.5 ± 0.54
15 | GTATATGAATGTTCATGTACATAATAAAATATATAA [XGTACX_site250] | 11 ± 0.56
16 | TTATACGAAGTACGTACACACACTTATATGTTACTA [CACACA_site4019] | 11.6 ± 0.94
17 | GTTTTAAAACAAATATGTACACATAATATAGGAAAG [XGTACX_site1803] | 11.7 ± 0.82
18 | ATATATAATATATACACACACATGTATATATAAATA [CACACA_site1968] | 9.87 ± 0.16
19 | TATCCTAACTTTAGATGTACACAAATAAAAAAAAAA [XGTACX_site4491] | 11.7 ± 0.91
20 | ATAAATAATTGTAGTTGTACATGATATTTTTATTAC [XGTACX_site550] | 11.1 ± 0.63
21 | TATATTTATACAATATGTACATATTATATATATATA [XGTACX_site3098] | 11 ± 0.59
22 | TAGTATTAAAATATTTGTACTTATATGTATTATATA [XGTACX_site538] | 11 ± 0.69
23 | ATAAATATCATATATATACACACGTAATACATAATA [CACACA_site4001] | 9.935 ± 0.092

Row | Sequence | gcPBM binding intensity (ln)
24 | AAAGATATTTTTATCTCACACATATAATATATATAT [CACACA_site5478] | 9.84 ± 0.16
25 | ATATTAAATATAATTTGTACGCATTTTTTTTTTTTT [XGTACX_site1910] | 11.5 ± 0.82
26 | TATATTTATAAGTGTACACATTATATAAATCCCTAT [CACACA_site6122] | 11.7 ± 1.1
27 | TATTTATTTATGTACGCACACAGTTGATATTAATTC [CACACA_site2754] | 11.6 ± 0.96
28 | TTCATATGGAATAAAAGTACGTATTAAAACAATTTT [XGTACX_site8742] | 11.1 ± 0.59
29 | GTTTATTTTTTCATTTGTACACATAAATAAATATAT [XGTACX_site7752] | 11.5 ± 0.75
30 | CCTTATACGATATTATGTACGCATATGTGCATTTTT [XGTACX_site1570] | 11.5 ± 1
31 | AGGCACGTGTTATATACACACATAATCAAATAAACT [CACACA_site7852] | 10 ± 0.11
32 | TACAAATTTATATAAAGTACAAAAAATAATAAAAAT [XGTACX_site7355] | 11.1 ± 0.57
33 | TTTATTTATTTTTGTTGTACACTTGTATATATTATT [XGTACX_site6486] | 11.4 ± 0.8
34 | TTTTCTTTTTTCTGTTGTACTAAAAATAATTTTGTA [XGTACX_site5171] | 11.3 ± 0.87
35 | AAAAACGATTAATGTGTACACACATAGTTATAAACA [CACACA_site8659] | 11.7 ± 1.2
36 | AAAAAAAAAAAAAGTACACACTTTTGCGTACAAGTA [CACACA_site5672] | 11.9 ± 0.83
37 | AATATAGATATAAAAAGTACATTATATATATATATA [XGTACX_site6899] | 11.3 ± 0.78
38 | CGCCCACAGATATATACACACATATATAAATAAATA [CACACA_site6877] | 10.1 ± 0.3
39 | ATAAAATAATTAATGGGTACATAATTAAATAAAGAG [XGTACX_site3309] | 11.3 ± 0.66
40 | ATTTTTATTAAAATATGTACGTATTTTACTCATACA [XGTACX_site5330] | 11.6 ± 0.8
41 | TAAAATAAAAATTAAAGTACATATGTATATATATAT [XGTACX_site3984] | 11.1 ± 0.88
42 | TATATATATACATATTGTACATATTACATGCTATTA [XGTACX_site1184] | 10.9 ± 0.64
43 | CACACCACCAACAAAAGTACATACATATATATATAT [XGTACX_site5781] | 11.3 ± 0.82
44 | CAACACTTTCAAAAATGTACGTACAAATGTATTTTA [XGTACX_site6713] | 11.7 ± 0.76
45 | TATAATGAACATATGTGTACATATATTTTTTAAATT [XGTACX_site8736] | 11.4 ± 0.72

Reference: the supplement of paper PMC11417369
